Reference: PubChem BioAssay (EPA / NIEHS)
Inconclusive results are not listed. Active and inactive are the calls of the source. How the source made its calls: active means hit-call score of the fitted dose curve at least 0.9, where 1 is the maximum; inconclusive means response in the unintended direction; inactive means score below 0.9.

Experiments:
[1] = TOX21_p53_BLA_p2_viability: Viability Assessment in the Tox21 HCT-116 p53 Agonism Beta-lactamase Assay, Phase 2 (AID 2283591);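 further: compound exposure lasted 16 h at 37 °C; actives lower the ATP signal meaning cytotoxicity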
In short: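 HCT-116 p53-bla cells (4000/well) rested 5 h at 37C, then received compounds in DMSO (217-fold dilution) for 16 h at 37C, 5% CO2. After the CCF4 read, CellTiter-Glo was added; ATP luminescence was read after 30 min at room temperature.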

[2] = TOX21_p53_BLA_p3_viability: Viability Assessment in the Tox21 HCT-116 p53 Agonism Beta-lactamase Assay, Phase 3 (AID 2283593);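 further: cells exposed to compound for 16 h before reading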
In short: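 HCT-116 cells (4000/well) rested 5 h at 37C, then got DMSO compounds by pin tool (217-fold dilution) for 16 h at 37C, 5% CO2. After the bla read, CellTiter-Glo was added and luminescence read at 30 min, room temperature.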

[3] = molecular target: Cellular tumor antigen p53 (Homo sapiens) (UniProt P04637); assay: TOX21_p53_BLA_p3_ratio: Tox21 HCT-116 p53 Agonism Beta-lactamase Assay, Ratio, Phase 3 (AID 2283596)
Sequence of Cellular tumor antigen p53 (Homo sapiens) (P04637 whole entry, looked up): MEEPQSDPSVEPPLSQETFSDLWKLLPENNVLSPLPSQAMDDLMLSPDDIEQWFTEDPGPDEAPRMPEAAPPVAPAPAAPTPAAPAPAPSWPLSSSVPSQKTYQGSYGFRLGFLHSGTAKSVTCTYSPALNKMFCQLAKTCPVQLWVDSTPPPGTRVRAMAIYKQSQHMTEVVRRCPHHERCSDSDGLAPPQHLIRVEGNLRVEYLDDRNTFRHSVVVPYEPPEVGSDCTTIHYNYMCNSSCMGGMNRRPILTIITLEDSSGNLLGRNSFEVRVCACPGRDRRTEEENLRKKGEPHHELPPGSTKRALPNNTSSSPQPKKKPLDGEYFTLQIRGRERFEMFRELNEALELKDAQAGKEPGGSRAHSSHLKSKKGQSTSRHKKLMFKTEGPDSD
In short: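 Cells were seeded at 4000/well, rested 5 h at 37C, then dosed with DMSO compound solutions (217-fold dilution) for 16 h. CCF4-AM substrate was loaded for 2 h at room temperature, and the 460/530 nm emission ratio was fitted for gain of signal versus DMSO.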

[4] = TOX21_p53_BLA_p4_viability: Viability Assessment in the Tox21 HCT-116 p53 Agonism Beta-lactamase Assay, Phase 4 (AID 2283597);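 further: hits lower the luminescence signal meaning cytotoxicity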
In short: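 In this multiplexed secondary endpoint, HCT116 cells (4000 per well, compound at 5 h, 16 h treatment) received CellTiter-Glo after the beta-lactamase read. Luminescence after 30 min RT reflects ATP, and falling signal marks cytotoxicity.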

[5] = molecular target: Cellular tumor antigen p53 (Homo sapiens) (UniProt P04637); assay: TOX21_p53_BLA_p5_ratio: Tox21 HCT-116 p53 Agonism Beta-lactamase Assay, Ratio, Phase 5 (AID 2283599)
In short: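 HCT-116 cells carrying a p53-inducible beta-lactamase reporter were seeded at 4000 cells/well and dosed after 5 h with compound in DMSO (217-fold dilution). After 16 h at 37C, CCF4-AM substrate was added for 2 h, and the 460/530 nm emission ratio was scored as gain-of-signal versus DMSO.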

PGR (gene 5241) [6] = molecular target: PGR (gene 5241) (UniProt P06401); assay: TOX21_PR_BLA_Followup_Antagonist_ratio: Tox21 HEK293 Progesterone Receptor (PR) Antagonism Beta-lactamase Follow-Up Assay, Ratio (AID 2283934);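 further: PR-UAS-bla HEK293T cells stimulated with 1 nM R5020 agonist for 16 hr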
Sequence of PGR (gene 5241) (P06401 whole entry, looked up): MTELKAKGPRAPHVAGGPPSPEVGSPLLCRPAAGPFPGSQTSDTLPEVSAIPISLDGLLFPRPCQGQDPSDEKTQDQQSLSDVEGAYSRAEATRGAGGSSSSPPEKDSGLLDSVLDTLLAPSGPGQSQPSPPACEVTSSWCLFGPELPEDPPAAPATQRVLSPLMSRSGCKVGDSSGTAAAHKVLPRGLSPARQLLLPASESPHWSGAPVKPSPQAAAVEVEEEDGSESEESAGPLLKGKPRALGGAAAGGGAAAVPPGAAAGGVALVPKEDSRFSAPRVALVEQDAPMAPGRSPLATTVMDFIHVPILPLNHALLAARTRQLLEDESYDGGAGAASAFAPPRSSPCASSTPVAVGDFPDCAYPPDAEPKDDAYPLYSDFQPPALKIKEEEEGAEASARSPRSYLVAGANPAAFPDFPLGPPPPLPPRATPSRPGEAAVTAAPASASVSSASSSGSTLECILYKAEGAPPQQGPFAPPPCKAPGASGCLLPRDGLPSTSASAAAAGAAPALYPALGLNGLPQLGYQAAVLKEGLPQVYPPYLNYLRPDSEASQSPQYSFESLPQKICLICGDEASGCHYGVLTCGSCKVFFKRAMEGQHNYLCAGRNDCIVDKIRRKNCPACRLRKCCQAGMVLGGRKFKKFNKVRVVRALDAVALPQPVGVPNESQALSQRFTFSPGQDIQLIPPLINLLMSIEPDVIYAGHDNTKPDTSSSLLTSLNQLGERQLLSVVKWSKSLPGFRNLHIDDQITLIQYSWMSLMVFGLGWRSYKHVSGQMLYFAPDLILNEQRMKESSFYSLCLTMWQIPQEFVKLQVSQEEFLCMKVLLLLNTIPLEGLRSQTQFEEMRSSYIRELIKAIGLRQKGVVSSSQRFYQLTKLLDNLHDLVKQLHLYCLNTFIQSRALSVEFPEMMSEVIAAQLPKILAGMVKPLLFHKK
In short: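 Measured in PR-UAS-bla HEK293T cells co-treated with compound and 1 nM promegestone for 16 hr; beta-lactamase ratio read after 2 h FRET substrate loading, with parallel CellTiter-Glo cytotoxicity.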

[7] = TOX21_PR_BLA_Followup_Agonist_viability: Viability Assessment in the Tox21 HEK293 Progesterone Receptor (PR) Agonism Beta-lactamase Follow-Up Assay (AID 2283935);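 further: signal loss means lower viability so actives are cytotoxic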
In short: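 Viability is read as CellTiter-Glo luminescence, where loss of signal indicates cytotoxicity. The cells are PR-UAS-bla HEK293T given compounds for 16 hr at 37C and 5% CO2, in the same wells used for the bla readout.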

[8] = TOX21_PR_BLA_Followup_Antagonist_viability: Viability Assessment in the Tox21 HEK293 Progesterone Receptor (PR) Antagonism Beta-lactamase Follow-Up Assay (AID 2283936);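 further: cells exposed to compound with R5020 agonist for 16 h; hits lower the luminescence signal meaning cytotoxicity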
In short: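 PR-UAS-bla HEK293T cells in medium with 2% charcoal-stripped FBS were treated with compounds plus R5020 for 16 hr at 37C. After the beta-lactamase read, CellTiter-Glo was added to the same wells and luminescence read after 30 min at room temperature.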

PGR (gene 5241) [9] = molecular target: PGR (gene 5241) (UniProt P06401); assay: TOX21_PR_LUC_Followup_Antagonist: Tox21 HEK293 Progesterone Receptor (PR) Antagonism Luciferase Follow-Up Assay (AID 2283938);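 further: curve fitted upward as signal gain over DMSO baseline despite antagonist label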
In short: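 Luciferase reporter in HEK293-PR-A-luc cells: 16 h compound treatment at 37C, ONE-Glo luminescence detection, DMSO as negative control and baseline.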

[10] = TOX21_PR_LUC_Followup_Antagonist_viability: Viability Assessment in the Tox21 HEK293 Progesterone Receptor (PR) Antagonism Luciferase Follow-Up Assay (AID 2283940)
In short: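 Loss of CellTiter-Glo ATP signal indicates cytotoxicity in HEK293-PR-A-luc cells grown in 10% charcoal-stripped FBS medium, seeded 3,000 per well and incubated 16 h with compound at 37C.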

[11] = TOX21_PR_LUC_Followup_Agonist_viability: Viability Assessment in the Tox21 HEK293 Progesterone Receptor (PR) Agonism Luciferase Follow-Up Assay (AID 2283941);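 further: loss of signal means cytotoxicity so actives lower viability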
In short: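 Seeding: HEK293-PR-A-luc, 3,000 cells/well, 5 h at 37C. Treatment: compound in DMSO, 16 h, 37C. Read: CellTiter-Glo ATP luminescence, signal loss taken as lower viability.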

[12] = TOX21_p53_BLA_p5_viability: Viability Assessment in the Tox21 HCT-116 p53 Agonism Beta-lactamase Assay, Phase 5 (AID 2283600)
In short: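 Here cell health was gauged by ATP levels in wells holding 4000 cells, each treated 16 h with DMSO-delivered compounds at 217-fold dilution; reduced luminescence marked toxicity.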

[13] = molecular target: Cellular tumor antigen p53 (Homo sapiens) (UniProt P04637); assay: TOX21_p53_BLA_p4_ratio: Tox21 HCT-116 p53 Agonism Beta-lactamase Assay, Ratio, Phase 4 (AID 2283601)
In short: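 HCT116 cells carrying an inducible beta-lactamase reporter were plated at 4000 cells/well, rested 5 h, then exposed to compounds in DMSO (217-fold dilution) for 16 h at 37C. CCF4-AM substrate was loaded 2 h at room temperature; 460/530 nm emission ratio scored gain-of-signal versus DMSO.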

Measured: AC50

COCCOC(=O)C1=C(C)NC(C)=C(C(=O)OC(C)C)C1c1cccc([N+](=O)[O-])c1 (stereo not given)
active: PGR (gene 5241) [6] 23 µM | PGR (gene 5241) [9] 26.4 µM
not listed: [12] | [13]
inactive: all other assays above

COc1ccc(CCN(C)CCCC(C#N)(c2cc(OC)c(OC)c(OC)c2)C(C)C)cc1OC (stereo not given)
inactive: [1] | [2] | [3] | [4] | [12] | [13]

O=C(O)CCCC/C=C(\c1ccccc1)c1cccnc1
inactive: [1] | [2] | [3] | [4] | [5] | [13]

CC(C)[N+](C)(C)CC(O)COc1cccc2ccccc12 (stereo not given)
inactive: [1] | [2] | [3] | [4] | [5] | [12] | [13]

CCC(=O)OCC(=O)[C@@]1(OC(=O)CC)[C@H](C)C[C@H]2[C@@H]3CCC4=CC(=O)C=C[C@]4(C)[C@@]3(F)[C@@H](O)C[C@@]21C
inactive: [1] | [2] | [3] | [4] | [12]
